Assay results reported in PubChem BioAssay AID1347417 (National Center for Advancing Translational Sciences (NCATS), 2020).
Screen size: about 120,000 compounds; about 5,300 (4.4%) were called active. Another 22% or so got no clear call; they are omitted. Shown is part of a subset that was picked to be rich in actives. Unmarked numbers belong to inactive results. Calls come from the whole dose curve; as a rule, active = well fitted inhibition curve with a large enough effect; inconclusive = small, poorly fitted or top-dose-only effect; inactive = no such curve, though single readings can be large or run the other way.

Assay: qHTS Primary assay for Inhibitors of Plasmodium falciparum Dd2 growth in vitro; note: nearly all actives have a fitted effect of over 65% in size;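 for activity, negative = inhibition: plate controls were DMSO vehicle for no effect and reference drug for full effect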
Details: P. falciparum Dd2 growth, SYBR Green, 72 h; series mostly up to 28.9 µM; activity, negative = inhibition: at the top concentration
From the text: Malaria, a parasitic disease spread to humans through the bite of a Plasmodium infected Anopheles mosquito, continues to be a global health burden affecting millions of people, with an estimated 228 million cases and 405,000 deaths in 2018. Concerns about safety and limitations of current antimalarial treatments strongly emphasize the need to develop new therapeutic options. The scarce number of chemotypes and validated drug targets with efficacy against the liver stage, have hindered development of new antimalarials. To address this, a chemoprophylactic drug discovery effort was conducted through a combined phenotypic high-throughput asexual blood stage and liver stage screen, providing a robust foundation to identify liver-stage active lead chemotypes. Compounds were initially screened against Plasmodium falciparum Dd2 strain parasites using a in vitro SYBRGreen-1 based 72 hr proliferation assay to identify novel chemotypes to advance to liver stage assays. NIH/NCATS Early Translation Branch Assay Submitter (PI): Anton Simeonov Ph.D.
Malaria-vivax Assay Protocol: PROTOCOL TABLE (as described by Inglese et al., 2007) SEQUENCE No. (e.g., 1, 2, 3, etc.); […] (e.g., Cells, Incubation, Reagent, etc.); VALUE; DESCRIPTION SEQUENCE, Parameter, Description 1; Reagent; 3 uL complete malaria growth medium, 1536 TC treated Black clear bottom plate 2; Controls; 23 nL positive control artesunate (300 nM final) to column 1; Neutral control DMSO to columns 2-4 3; Compound; 23 nL of compounds in dose response concentration (29 uM to 0.5 nM final) 4; Reagent; 5 uL malaria infected red blood cells (2.5% hematocrit final, 0.3% parasitemia 5; Time; 72 hours at 37C (5% O2, 5% CO2, 90% N2; 95% Rh) 6; Reagent; 2 uL lysis buffer/SYBRGreen-1, 25 sec shake immediately following dispense 7; Time; ~16 hours at 37C (5% O2, 5% CO2, 90% N2; 95% Rh) 8; Detector; EnVision (PerkinElmer) bottom read at 485/14nm excitation and 535/25 nm emission NOTES (numbers refer to sequence above): 1; Complete Malaria Growth Media: 1X RPMI-1640 w/L-glutamine, 5.5g/L Albumax II, 367 uM Hypoxanthine, 25 mM HEPES, 0.25% Sodium Bicarbonate, 35 uM Gentamicin sulfate 2; Controls were added using the Kalypsis Pintool (Wako USA) equipped with 1536 pinhead 3; Compounds were added in a 7-point, titration with a high final concentration of 29 uM by Pintool from seven inter-plate titrations of library plates and two DMSO control plates at the beginning and end (see Yasgar et al., 2008). 4; Red blood cells infected with Plasmodium falciparum Dd2 parasites were used. 6; Lysis buffer: 20 mM Tris-HCl, 10 mM EDTA, 0.16% Saponin, 1.6% Triton-X, 10X SYBR Green. REFERENCE: Inglese J, Shamu CE, Guy RK. 2007. Reporting data from high-throughput screening of small-molecule libraries. Nat Chem Biol. doi:10.1038/nchembio0807-438 Yasgar A, Shinn P, Jadhav A, Auld D, Michael S, Zheng W, Austin CP, Inglese J, Simeonov A. 2008. Compound Management for Quantitative High-Throughput Screening. J Lab Autom 13:79-89. doi:10.1016/j.jala.2007.12.004
Potency is the fitted concentration of half-maximal effect.

| Compound | activity, negative = inhibition | outcome | Potency |
| --- | --- | --- | --- |
| N#Cc1ccc(OCC2CN(Cc3c[nH]c4ccccc34)C(=O)c3c(ccnc3-c3ccc(OCC(=O)O)cc3)O2)cc1 (stereo unspecified) | -0.811% | – | – |
| O=C(CC1CC1)N1C[C@H]2OC(=O)N(CCc3cccc(Cl)c3)[C@H]2C1 | 2.24% | – | – |
| CC1=C[C@@H](CN2CCCC2)[C@H](C(C)C)C[C@H]1Cc1nnc(-c2ccc([N+](=O)[O-])cc2)o1 | – | – | 1.78 µM (active) |
| CC1=C[C@@H](CNC(C)C)[C@H](C(C)C)C[C@H]1Cc1nnc(-c2ccncc2)o1 | – | inactive [at 44.1 µM] | – |
| Cc1nc2c(c(C)nn2-c2ccccc2)c(C)c1CCC(=O)NCCc1ccc(Cl)cc1 | 22.1% | – | – |
| Cc1cc(CN(C)C(=O)c2cc(COc3ccc(F)cc3F)on2)on1 | -11% | – | – |
| CC(c1cccs1)N(C)Cc1ccncc1 (stereo unspecified) | – | inactive [at 44.1 µM] | – |
| C=CCN(C)C(=O)C[C@@H]1c2nc(NC(=O)c3ccc(C(C)(C)C)cc3)sc2C[C@@H]2[C@](C)(CO)[C@H](O)CC[C@]21C | – | – | 3.98 µM (active) |
| Cc1cc(C)cc(C(=O)NCCc2noc(C)n2)c1 | -20.8% | – | – |
| CC(=O)c1ccc(NC(=O)COc2ccccc2-c2nc(-c3ccccc3)no2)cc1 | 31% | – | – |
| COc1ccc(C(=O)N2[C@@H]3CC[C@H]2CC(NC(=O)c2ccncc2)C3)cc1OC (stereo partly specified) | -11.9% | – | – |
| Cc1ccc(-n2nc3n(c2=O)CCN(C(=O)C(C)(C)C)C3)cc1 | 0.934% [at 44.1 µM] | – | – |
| COc1ccc(N2CCC(NC(=O)c3ccc(N(C)C)cc3)C2=O)cc1 (stereo unspecified) | – | inactive | – |
| C=CCN(C)C(=O)[C@@H](C)C1CC[C@@]2(C)Cc3sc(Nc4c(Cl)cccc4Cl)nc3[C@@H](C)[C@@H]2[C@H]1O (stereo partly specified) | -6.82% | – | – |
| Cn1cc(CN2CCOC[C@H](Oc3ccc(S(C)(=O)=O)cc3)C2)c2ccccc21 | – | – | 10 µM (active) |
| Cc1nn(-c2ccccc2)c(C)c1[C@@H]1C=C[C@@H](NC(=O)c2ccc3c(c2)OCO3)C1 | -0.301% [at 44.1 µM] | – | – |
| O=C(c1ccc2cc[nH]c2c1)N1CCCN(c2cc(-c3ccc(Cl)cc3)[nH]n2)CC1 | -29.3% | – | – |
| CCN1C(=O)COC[C@@H]1C(O)c1ccc(NC(=O)Cc2ccc(OC)cc2)cc1 (stereo partly specified) | 7.62% [at 44.1 µM] | – | – |
| Cc1ccc2[nH]nc(C(=O)N3C[C@@H](C(=O)O)[C@H](c4ccc(F)cc4)C3)c2c1 | -0.77% | – | – |
| CCn1cc(-c2ccc(OC)cc2)cc1C(=O)N1CCC(C)CC1 | -7.32% | – | – |
| Cn1cc(CN2CCCN(C(=O)c3ccco3)CC2)c(-c2ccc(C3CCCCC3)cc2)n1 | – | – | 8.91 µM (active) |
| NS(=O)(=O)c1ccc(F)c(C(=O)NCc2ccc3nonc3c2)c1 | -3.1% | – | – |
| CCCOc1ccc(C2c3c(-c4ccccc4O)n[nH]c3C(=O)N2Cc2cccnc2)cc1 (stereo unspecified) | – | inactive | – |
| Cc1cc(N2CCN(c3cccc(C(F)(F)F)c3)CC2)n2nc(-c3ccccc3)nc2n1 | 20% | – | – |
| Cc1ccc(CCNC(=O)c2ccc3c(c2)nc2n3CCC(C)C2)cc1 (stereo unspecified) | 9.74% | – | – |
| COc1cc(C(=O)N2CCC(Cc3nc(-c4ccccc4)no3)CC2)cc(OC)c1OC | -20.4% | – | – |
